Reference: PMC12820563, “FoxP3 forms a head-to-head dimer in vivo and stabilizes its multimerization on adjacent microsatellites”
The full ranking holds about 16,000 sequences; the median of “rpm ratio (pull-down/input)” is about 0.5, and the highest 2% start at about 5.5. For the sample, the highest values were picked, then their nearest neighbours and some sequences at random.

Each sequence was assayed against T1, MBP-FoxP3dN (Mus musculus, UniProt Q99JB6 188-423) (assay: PD-seq (MBP pull-down with sequencing); 20 mM Tris-HCl pH 7.5, 100 mM NaCl, 1.5 mM MgCl2, 0.4 uM protein, 0.1 uM dsDNA library, 30 min, room temperature, amylose pull-down; high values mean tight binding). Settings: protein: recombinant; tags: His6-MBP; chain copies: 2; dsDNA, one strand shown.
T1 sequence: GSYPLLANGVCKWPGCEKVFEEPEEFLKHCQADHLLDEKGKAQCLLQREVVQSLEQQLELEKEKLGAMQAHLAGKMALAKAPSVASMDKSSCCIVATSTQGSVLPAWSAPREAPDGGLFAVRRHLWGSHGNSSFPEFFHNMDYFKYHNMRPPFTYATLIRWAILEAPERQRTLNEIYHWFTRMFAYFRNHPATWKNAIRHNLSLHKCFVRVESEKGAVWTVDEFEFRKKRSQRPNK
In short: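 Binding is given as reads-per-million enrichment, pull-down over input, with replicates pooled. The bait was an N-terminus-lacking mouse FoxP3 or FoxP1 fragment with a His6-MBP tag, expressed in E. coli and used at 0.4 µM with 0.1 µM Klenow-filled degenerate double-stranded DNA library for 30 min at room temperature in Tris pH 7.5 buffer with NaCl and MgCl2. Amylose resin pull-down with three washes was followed by proteinase K release, PCR barcoding and Illumina sequencing.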

Sequence	binding signal
GATGATTGTTCTCCCAGCTGATGAATTTCTTAGGTCGAGTAAACAAATTTTCCTAATCTTTCTGTTCAAGCGCCATCTAC	0.273 RPM ratio (pull-down/input)
GATGATTGTTCTCCCAGCTGATGAATTGTATACATCGAGTAAACAAATTTTCCTAATCTTTCTGTTCAAGCGCCATCTAC	5.87 RPM ratio (pull-down/input)
GATGATTGTTCTCCCAGCTGATGAATTTTGTTTTTCGAGTAAACAAATTTTCCTAATCTTTCTGTTCAAGCGCCATCTAC	7.43 RPM ratio (pull-down/input)
GATGATTGTTCTCCCAGCTGATGAATTAGAGCCCTCGAGTAAACAAATTTTCCTAATCTTTCTGTTCAAGCGCCATCTAC	0.358 RPM ratio (pull-down/input)
GATGATTGTTCTCCCAGCTGATGAATTTTTGCTGTCGAGTAAACAAATTTTCCTAATCTTTCTGTTCAAGCGCCATCTAC	0.548 RPM ratio (pull-down/input)
GATGATTGTTCTCCCAGCTGATGAATTAACAATGTCGAGTAAACAAATTTTCCTAATCTTTCTGTTCAAGCGCCATCTAC	0.512 RPM ratio (pull-down/input)
GATGATTGTTCTCCCAGCTGATGAATTGAATAGCTCGAGTAAACAAATTTTCCTAATCTTTCTGTTCAAGCGCCATCTAC	0.346 RPM ratio (pull-down/input)
GATGATTGTTCTCCCAGCTGATGAATTTTGCACGTCGAGTAAACAAATTTTCCTAATCTTTCTGTTCAAGCGCCATCTAC	3.32 RPM ratio (pull-down/input)
GATGATTGTTCTCCCAGCTGATGAATTTTTTTGTTCGAGTAAACAAATTTTCCTAATCTTTCTGTTCAAGCGCCATCTAC	0.472 RPM ratio (pull-down/input)
GATGATTGTTCTCCCAGCTGATGAATTTTAGGCCTCGAGTAAACAAATTTTCCTAATCTTTCTGTTCAAGCGCCATCTAC	0.444 RPM ratio (pull-down/input)
GATGATTGTTCTCCCAGCTGATGAATTATGAAATTCGAGTAAACAAATTTTCCTAATCTTTCTGTTCAAGCGCCATCTAC	0.632 RPM ratio (pull-down/input)
GATGATTGTTCTCCCAGCTGATGAATTTCGCGCATCGAGTAAACAAATTTTCCTAATCTTTCTGTTCAAGCGCCATCTAC	1.42 RPM ratio (pull-down/input)
GATGATTGTTCTCCCAGCTGATGAATTTGATTACTCGAGTAAACAAATTTTCCTAATCTTTCTGTTCAAGCGCCATCTAC	6.08 RPM ratio (pull-down/input)
GATGATTGTTCTCCCAGCTGATGAATTATATTTATCGAGTAAACAAATTTTCCTAATCTTTCTGTTCAAGCGCCATCTAC	5.59 RPM ratio (pull-down/input)
GATGATTGTTCTCCCAGCTGATGAATTAGTTTGTTCGAGTAAACAAATTTTCCTAATCTTTCTGTTCAAGCGCCATCTAC	6.22 RPM ratio (pull-down/input)
GATGATTGTTCTCCCAGCTGATGAATTCTCGCATTCGAGTAAACAAATTTTCCTAATCTTTCTGTTCAAGCGCCATCTAC	5.82 RPM ratio (pull-down/input)
GATGATTGTTCTCCCAGCTGATGAATTTGCCCATTCGAGTAAACAAATTTTCCTAATCTTTCTGTTCAAGCGCCATCTAC	0.615 RPM ratio (pull-down/input)
GATGATTGTTCTCCCAGCTGATGAATTCTAGCATTCGAGTAAACAAATTTTCCTAATCTTTCTGTTCAAGCGCCATCTAC	5.17 RPM ratio (pull-down/input)
GATGATTGTTCTCCCAGCTGATGAATTATCAAACTCGAGTAAACAAATTTTCCTAATCTTTCTGTTCAAGCGCCATCTAC	0.363 RPM ratio (pull-down/input)
GATGATTGTTCTCCCAGCTGATGAATTTATATTGTCGAGTAAACAAATTTTCCTAATCTTTCTGTTCAAGCGCCATCTAC	2.37 RPM ratio (pull-down/input)
GATGATTGTTCTCCCAGCTGATGAATTTAGTTTCTCGAGTAAACAAATTTTCCTAATCTTTCTGTTCAAGCGCCATCTAC	2.13 RPM ratio (pull-down/input)

Sequence	binding signal
GATGATTGTTCTCCCAGCTGATGAATTAAGTGAATCGAGTAAACAAATTTTCCTAATCTTTCTGTTCAAGCGCCATCTAC	0.328 RPM ratio (pull-down/input)
GATGATTGTTCTCCCAGCTGATGAATTGATCAGGTCGAGTAAACAAATTTTCCTAATCTTTCTGTTCAAGCGCCATCTAC	0.232 RPM ratio (pull-down/input)
GATGATTGTTCTCCCAGCTGATGAATTTATTTAGTCGAGTAAACAAATTTTCCTAATCTTTCTGTTCAAGCGCCATCTAC	5.5 RPM ratio (pull-down/input)
GATGATTGTTCTCCCAGCTGATGAATTGGTGTTGTCGAGTAAACAAATTTTCCTAATCTTTCTGTTCAAGCGCCATCTAC	3.18 RPM ratio (pull-down/input)
GATGATTGTTCTCCCAGCTGATGAATTCGAACACTCGAGTAAACAAATTTTCCTAATCTTTCTGTTCAAGCGCCATCTAC	0.457 RPM ratio (pull-down/input)
GATGATTGTTCTCCCAGCTGATGAATTTTCTTTATCGAGTAAACAAATTTTCCTAATCTTTCTGTTCAAGCGCCATCTAC	1.27 RPM ratio (pull-down/input)
GATGATTGTTCTCCCAGCTGATGAATTGGTCCACTCGAGTAAACAAATTTTCCTAATCTTTCTGTTCAAGCGCCATCTAC	0.387 RPM ratio (pull-down/input)
GATGATTGTTCTCCCAGCTGATGAATTTTTTAGTTCGAGTAAACAAATTTTCCTAATCTTTCTGTTCAAGCGCCATCTAC	0.299 RPM ratio (pull-down/input)
GATGATTGTTCTCCCAGCTGATGAATTTCGTCAATCGAGTAAACAAATTTTCCTAATCTTTCTGTTCAAGCGCCATCTAC	0.411 RPM ratio (pull-down/input)
GATGATTGTTCTCCCAGCTGATGAATTAGTTATGTCGAGTAAACAAATTTTCCTAATCTTTCTGTTCAAGCGCCATCTAC	3.79 RPM ratio (pull-down/input)
GATGATTGTTCTCCCAGCTGATGAATTCTCGGCATCGAGTAAACAAATTTTCCTAATCTTTCTGTTCAAGCGCCATCTAC	0.601 RPM ratio (pull-down/input)
GATGATTGTTCTCCCAGCTGATGAATTCTTTTTATCGAGTAAACAAATTTTCCTAATCTTTCTGTTCAAGCGCCATCTAC	0.332 RPM ratio (pull-down/input)
GATGATTGTTCTCCCAGCTGATGAATTGCGGACATCGAGTAAACAAATTTTCCTAATCTTTCTGTTCAAGCGCCATCTAC	0.781 RPM ratio (pull-down/input)
GATGATTGTTCTCCCAGCTGATGAATTCGGAACGTCGAGTAAACAAATTTTCCTAATCTTTCTGTTCAAGCGCCATCTAC	0.297 RPM ratio (pull-down/input)
GATGATTGTTCTCCCAGCTGATGAATTGCGCAATTCGAGTAAACAAATTTTCCTAATCTTTCTGTTCAAGCGCCATCTAC	5.72 RPM ratio (pull-down/input)
GATGATTGTTCTCCCAGCTGATGAATTACCGCATTCGAGTAAACAAATTTTCCTAATCTTTCTGTTCAAGCGCCATCTAC	5.89 RPM ratio (pull-down/input)
GATGATTGTTCTCCCAGCTGATGAATTTCATCTGTCGAGTAAACAAATTTTCCTAATCTTTCTGTTCAAGCGCCATCTAC	0.411 RPM ratio (pull-down/input)
GATGATTGTTCTCCCAGCTGATGAATTGGCGGCCTCGAGTAAACAAATTTTCCTAATCTTTCTGTTCAAGCGCCATCTAC	0.449 RPM ratio (pull-down/input)
GATGATTGTTCTCCCAGCTGATGAATTAGCACTTTCGAGTAAACAAATTTTCCTAATCTTTCTGTTCAAGCGCCATCTAC	0.435 RPM ratio (pull-down/input)
GATGATTGTTCTCCCAGCTGATGAATTATGTTTCTCGAGTAAACAAATTTTCCTAATCTTTCTGTTCAAGCGCCATCTAC	4.18 RPM ratio (pull-down/input)
GATGATTGTTCTCCCAGCTGATGAATTGTGGCATTCGAGTAAACAAATTTTCCTAATCTTTCTGTTCAAGCGCCATCTAC	6.18 RPM ratio (pull-down/input)

Sequence	binding signal
GATGATTGTTCTCCCAGCTGATGAATTCTTTGTCTCGAGTAAACAAATTTTCCTAATCTTTCTGTTCAAGCGCCATCTAC	0.413 RPM ratio (pull-down/input)
GATGATTGTTCTCCCAGCTGATGAATTATGTTTGTCGAGTAAACAAATTTTCCTAATCTTTCTGTTCAAGCGCCATCTAC	7.57 RPM ratio (pull-down/input)
GATGATTGTTCTCCCAGCTGATGAATTTATGTTATCGAGTAAACAAATTTTCCTAATCTTTCTGTTCAAGCGCCATCTAC	3.24 RPM ratio (pull-down/input)
GATGATTGTTCTCCCAGCTGATGAATTGTATATTTCGAGTAAACAAATTTTCCTAATCTTTCTGTTCAAGCGCCATCTAC	3.17 RPM ratio (pull-down/input)
GATGATTGTTCTCCCAGCTGATGAATTTTTGTTATCGAGTAAACAAATTTTCCTAATCTTTCTGTTCAAGCGCCATCTAC	2.29 RPM ratio (pull-down/input)
GATGATTGTTCTCCCAGCTGATGAATTGCATCATTCGAGTAAACAAATTTTCCTAATCTTTCTGTTCAAGCGCCATCTAC	5.15 RPM ratio (pull-down/input)
GATGATTGTTCTCCCAGCTGATGAATTGTAAGTGTCGAGTAAACAAATTTTCCTAATCTTTCTGTTCAAGCGCCATCTAC	0.84 RPM ratio (pull-down/input)
GATGATTGTTCTCCCAGCTGATGAATTATATGTATCGAGTAAACAAATTTTCCTAATCTTTCTGTTCAAGCGCCATCTAC	2.22 RPM ratio (pull-down/input)
GATGATTGTTCTCCCAGCTGATGAATTATGCCTATCGAGTAAACAAATTTTCCTAATCTTTCTGTTCAAGCGCCATCTAC	2.91 RPM ratio (pull-down/input)
GATGATTGTTCTCCCAGCTGATGAATTTTTGTGTTCGAGTAAACAAATTTTCCTAATCTTTCTGTTCAAGCGCCATCTAC	1.04 RPM ratio (pull-down/input)
GATGATTGTTCTCCCAGCTGATGAATTTTGGGCATCGAGTAAACAAATTTTCCTAATCTTTCTGTTCAAGCGCCATCTAC	0.782 RPM ratio (pull-down/input)
GATGATTGTTCTCCCAGCTGATGAATTGATGTGTTCGAGTAAACAAATTTTCCTAATCTTTCTGTTCAAGCGCCATCTAC	1.66 RPM ratio (pull-down/input)
GATGATTGTTCTCCCAGCTGATGAATTTAGCGCCTCGAGTAAACAAATTTTCCTAATCTTTCTGTTCAAGCGCCATCTAC	1.56 RPM ratio (pull-down/input)
GATGATTGTTCTCCCAGCTGATGAATTCTGTCGCTCGAGTAAACAAATTTTCCTAATCTTTCTGTTCAAGCGCCATCTAC	0.926 RPM ratio (pull-down/input)
GATGATTGTTCTCCCAGCTGATGAATTAGTCGGATCGAGTAAACAAATTTTCCTAATCTTTCTGTTCAAGCGCCATCTAC	0.297 RPM ratio (pull-down/input)
GATGATTGTTCTCCCAGCTGATGAATTTGCATGATCGAGTAAACAAATTTTCCTAATCTTTCTGTTCAAGCGCCATCTAC	1.63 RPM ratio (pull-down/input)
GATGATTGTTCTCCCAGCTGATGAATTAGGATGGTCGAGTAAACAAATTTTCCTAATCTTTCTGTTCAAGCGCCATCTAC	0.492 RPM ratio (pull-down/input)
GATGATTGTTCTCCCAGCTGATGAATTTTGTTCTTCGAGTAAACAAATTTTCCTAATCTTTCTGTTCAAGCGCCATCTAC	1.21 RPM ratio (pull-down/input)
GATGATTGTTCTCCCAGCTGATGAATTCCGCCTTTCGAGTAAACAAATTTTCCTAATCTTTCTGTTCAAGCGCCATCTAC	5.55 RPM ratio (pull-down/input)
GATGATTGTTCTCCCAGCTGATGAATTCGTCAGGTCGAGTAAACAAATTTTCCTAATCTTTCTGTTCAAGCGCCATCTAC	0.551 RPM ratio (pull-down/input)
GATGATTGTTCTCCCAGCTGATGAATTCGCTGCATCGAGTAAACAAATTTTCCTAATCTTTCTGTTCAAGCGCCATCTAC	1.02 RPM ratio (pull-down/input)
